# Platelet DG rel: platelet dense granule release activity; inhibition, %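 (compounds screened at 7.5 µM in platelet-rich plasma)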; human platelet-rich plasma, SFLLRN dense granule ATP release, luminescence; 0.22% of 300,000 active;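 active means mean replicate score, as percent of positive control, at or above 50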
# aSyn 5UTR inh: MLPCN primary screen, SNCA 5' untranslated region; alpha-synuclein 5'UTR reporter, inhibitor activity; 0.82% of 300,000 active; inhibition, % (tested at 7.5 µM); in the data active means inhibition above about 60%;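 further: H4 neuroglioblastoma cells stably carrying SNCA 5'UTR luciferase fusion; 0% = DMSO wells and 100% = positive control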
# KLF5 inhibitor: kruppel-like factor 5 inhibition; inhibition, % at 5 µM; AID 1700; 0.23% of 290,000 active; DLD-1 KLF5 promoter-luciferase reporter, luminescence;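 active means inhibition above a per-plate limit of that plate's mean compound inhibition plus 3 SD, cut at about 60% in these data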;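 further: 0% = DMSO wells and 100% = LY294002 at 200 µM; higher means less KLF5 promoter-driven luciferase light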
# Wee1 stabilizer: human Wee1 degradation inhibition, primary screen; 1.2% of 220,000 active; reporter increase, % at 5 µM; HeLa Luc-Wee1K328M stability, luciferase luminescence; 100% = proteasome inhibitor MG132 effect; AID 1321;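 active means activation above the mean of all tested compounds plus 3 SD, set per screening run, cut at about 8.8% in these data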;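 further: cells exposed to compound for 20 h before luminescence read; 0% = DMSO alone and 100% = MG132 at 30 µM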
# HIF act: HIF pathway transcriptional activation; 0.32% of 300,000 active; U2OS HRE-luciferase reporter, luminescence; normalized: DMSO 0%, desferrioxamine 100%; activation, % at 7.5 µM (by protocol);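 active means mean activation of at least 10% of the iron chelator positive control signal, with at least half of replicates also reaching 10%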
# KLF5 inh confirm: KLF5 inhibition, confirmation assay | shares compounds with KLF5 inhibitor | DLD-1 KLF5 promoter firefly luciferase reporter, luminescence | inhibition, % at 4 µM | 79% of 610 active;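 active means inhibition above a set limit taken from the earlier primary screen, cut at about 63% in these data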;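 further: 0% = DMSO wells and 100% = LY294002 at 200 µM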
# IEC-6 tox trip: kills rat IEC-6 cells in KLF5 counter-screen; shares compounds with KLF5 inhibitor; IEC-6 rat intestinal cells, viability luminescence; inhibition, % at 4 µM; 56% of 610 active; AID 1905; in the data active means inhibition above about 23%;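 further: cells exposed to compounds for 48 hours before viability read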
# * marks the source's active call; other numbers are inactive results; ? = inconclusive; . = no result given. Shown are actives, neighbours in structure and some others; about 2.1% of the full set was active somewhere.
SMILES,Platelet DG rel,aSyn 5UTR inh,KLF5 inhibitor,Wee1 stabilizer,HIF act,KLF5 inh confirm,IEC-6 tox trip
Cc1cc(C(=O)Nc2nc3c(s2)CCCC3)cs1,4,-52,-130,6,-1,.,.
CC(=O)c1c(C)[nH]c(C(=O)NCc2cccs2)c1C,-2,-14,-13,1,-26,.,.
N#CCc1c(C#N)c(N)nc(N2CCCC(CO)C2)c1C#N (centres undefined),6,-14,-21,5,0,.,.
O=C(COc1ccc(CO)cc1)Nc1ccc(F)cc1,1,-43,-15,3,0,.,.
COc1cccc(/C=N/Nc2nccnc2Cl)c1O,84*,90*,104*,-4,31*,90*,-4
CCc1ccn2cc(-c3cc(-c4ccccc4)no3)nc2c1,29,94*,84*,-4,-5,82*,-2
Cc1ccc(Nc2nc(-c3c(C)nc4ccccn34)cs2)cc1,-3,44,87*,-1,0,87*,79*
Oc1c(C=Nc2cccc3cccnc23)sc2ccccc12,23,-48,-31,-2,0,.,.
CCOc1ccc2c(c1)C(C)=CC(C)(C)N2S(=O)(=O)c1ccc(NC(C)=O)cc1,4,70*,73*,.,1,89*,71*
FC(F)(F)c1cc(-c2cccs2)nc2cc(-c3cccs3)nn12,0,-2,-27,3,0,.,.
CCNc1cc2n(c(=O)n1)CCc1cc(OC)c(OC)cc1-2,21,18,-41,-1,0,.,.
Oc1ccc(N=Nc2ccccc2C(F)(F)F)c2cccnc12,0,72*,63*,.,-3,86*,8
CCOc1ccc(C(=O)c2cc([N+](=O)[O-])ccc2N2CCOCC2)cc1,0,79*,89*,0,0,95*,86*
CCOC(=O)c1ccccc1NC(=O)CN(c1ccccc1OCC)S(C)(=O)=O,-1,13,-22,1,0,.,.
CC(C)(C)c1nc2sc3c(c2c(=O)o1)CCCC3,-3,5,69*,-2,0,3,-6
Cn1cccc1/C=C1\SC(=S)N(NC(=O)c2ccc(F)cc2)C1=O,.,.,-22,-2,.,.,.
CCCCCCCCn1ccc(=N)cc1,16,62*,68*,0,0,53,48*
N#CC(C#N)=C(Nc1ccc(F)cc1)SCc1cccc(Br)c1,-10,?,65*,-1,0,68*,28*

# Compound activity: PubChem BioAssay, several laboratories
